Giardia killer – kills Giardia lamblia | 340,000 tested, 0.15% active | Giardia lamblia trophozoite viability | activity change, % at 7.66 µM, hits read low; in the data active = activity change below about -80%; inconclusive = between about -30% and that limit;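 note: parasites exposed to compound for two days anaerobically before the ATP read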
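Trophozoites 100 cells/well + cpd; 48 hrs, 37 deg C, anaerobic. ATPLite 1-Step added, 15-30 min RT, luminescence read (ATP-based viability).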
ELG1 repair inh – ELG1-dependent DNA repair inhibition | HEK293T ELG1-luciferase reporter, luminescence, 16 h; DNA damage induced by 5-fluorouridine | Potency, µM (series often up to 46.1 µM), for inactives: at the highest dose activity change, negative = inhibition, usual class: inhibitors | 330,000 tested, 2.3% active | AID 504467; note: potency is the fitted concentration of half-maximal effect; nearly all actives have a fitted effect of over 55% in size
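Quantitative HTS, concentration-response format. 2,000 cells/well co-treated with 5-fluorouridine and compound, 16 hr in 5% CO2 at 37 °C; ONE-Glo luminescence read after 30 min.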
Coupling enz – coupling enzyme interference in Giardia aldolase counter-screen. coupling enzyme system counterscreen, AmpLite Red fluorescence. activity change, negative = inhibition, % at 58.2 µM, hits read low. 290,000 tested, 0.67% active. AID 2472; in the data active = activity change below about -30%
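Final compound at 57.5 uM, incubated 10 min at RT with coupling enzyme reagent (glyceraldehyde-3-phosphate), then 20 min with substrate and AmpLite Red detection. Fluorescence read at 525/598 nm; tests interference with the coupling assay, not aldolase inhibition.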
Sfp PPTase inh – blocks B. subtilis Sfp PPTase activity. Biochemical Sfp PPTase activity, qHTS. Q9F4F7. 310,000 tested, 3.5% active. Potency, µM, for the others: largest response in the series, negative = inhibition, actives largely listed as inhibitors;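 note: the enzyme is Sfp with the accession as filed and its product quenches rhodamine fluorescence; potency is the fitted concentration of half-maximal effect; 0% = enzyme reaction without inhibitor and -100% = no enzyme wells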
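Reaction rates are the 30-min fluorescence difference (ex 525, em 598 nm) in wells containing 15 nM Sfp, 5 uM rhodamine-CoA and 12.5 uM BHQ-2-YbbR at pH 7.6 with 10 mM MgCl2.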
Active calls of the source: *; ? = inconclusive; / = no result given; ! = repeats disagree. Most compounds without a hit are left out; they make up all but 5.5% or so of the library. Unless noted, calls come from the whole dose curve; as a rule, active = well fitted curve in the direction sought with a large enough effect; inconclusive = small, poorly fitted or top-dose-only effect, or another doubt; inactive = no such curve, though single readings can be large; an effect the other way counts as inactive or inconclusive. Unless noted, % is set by controls: 0 for no effect and ±100 for the full control effect.

SMILES | Giardia killer | ELG1 repair inh | Coupling enz | Sfp PPTase inh
CCCCCCCCCC(=O)O[C@H](CC(=O)O)C[N+](C)(C)C | / | / | 4 | -18%
O=c1c2c(nc3cc(-c4ccccc4Cl)[nH]n13)CCS2 | -16 | ? | -1 | 22µM*
Nc1c(C(=O)O)sc2nc(-c3ccc(F)cc3)cc(-c3ccccc3)c12 | 10 | -3% | 0 | 50µM*
O=C(O)COCC(=O)N1CCCN(c2nccc(C(F)(F)F)n2)CC1 | -14 | 0% | 1 | 9%
O=C(O)[C@@H](c1ccccc1)N1Cc2ccccc2C1=O | -9 | 16% | 0 | 28µM*
COc1cc(SC)ccc1C(=O)Nc1nc2ccccc2[nH]1 | -99* | ? | 0 | 15%
CCOC(=O)c1cnc(-c2cccc(OC)c2)[nH]c1=O | -15 | 26% | -33* | -22%
CSc1ccc(Cl)c(C(=O)OCC(=O)N2CCN(c3ccccc3)CC2)c1 | -11 | -29% | / | /
O=C(Cc1cccs1)N/N=C/C=C\c1ccco1 | 4 | ? | -6 | 7.9µM*
COC(=O)C1CCN(C(=O)/C(C)=C\c2ccccc2)CC1 | -3 | 29% | -1 | -1%
COc1cc2c(cc1OC)C1(Nc3c-2c(Cc2ccccc2)nn3-c2ccccc2)C(=O)Nc2ccccc21 (stereo not given) | 4 | 13µM* | -11 | 3%
COc1cccc(NC(=O)C2CC(=O)n3cnnc3S2)c1 (stereo not given) | -22 | -9% | -2 | 45µM*
Cn1nnnc1SCC(=O)c1cccs1 | -8 | 10% | 4 | 45µM*
c1ccc(C(c2nnnn2C2CCCC2)N2CCCCCC2)nc1 (stereo not given) | -15 | 11% | -1 | 79µM*
COC(=O)c1c(NC(=O)CCC(=O)O)sc2c1CCCCC2 | 1 | 1% | 9 | 0%
Nc1cc2nn(-c3ccccc3)nc2cc1Cl | 3 | ? | -44* | 40µM*
N[C@@H](CS(=O)O)C(=O)O | / | / | 1 | 56µM*
COCCNc1ccnc(-c2ccccc2C)n1 | / | / | 4 | ?
Cc1nc2sc3c(c2c(=O)o1)CCCC3 | 3 | 2% | -3 | 40µM*
C/C(CC(=O)NC12CC3CC(CC(C3)C1)C2)=N\NC(=O)c1cnccn1 | -2 | 24% | -1 | 50µM*
COc1ccc(-c2cc(-c3ccco3)[nH]c(=O)c2C#N)cc1 | -17 | ? | -12 | 50µM*
O=C(NCCCO)C(=O)NCC1OCCCN1S(=O)(=O)c1cccs1 (stereo not given) | -6 | 8% | / | 5%
CCCNC(=O)c1ccc(N2CCC3(CC2)CC(c2ccccc2)=NO3)c(NC(=O)c2ccco2)c1 | -8 | 5.8µM* | -1 | -5%
CCOC(=O)c1c(NC(=O)/C=C/c2ccc(C)o2)sc(C)c1C | -19 | 6% | 5 | 35µM*
Cc1ccccc1N1C(S)=C(C#N)C(=O)NC1c1ccco1 (stereo not given) | -6 | 28% | -24 | 13µM*
SMILES | Giardia killer | ELG1 repair inh | Coupling enz | Sfp PPTase inh
O=C(CNS(=O)(=O)c1ccc(Cl)cc1)N1CCN(c2ccc(F)cc2)CC1 | -22 | 23µM* | / | /
Cc1ccc(C)n1-c1sc2c(c1C#N)CCCC2 | -13 | 24% | 4 | -4%
O=S(=O)(c1ccccc1)N1CCCCC1CCc1ccccc1 (stereo not given) | 5 | / | / | /
CSc1nc2ccc(Nc3nc(N4CCOCC4)nc(N4CCOCC4)n3)cc2s1 | 7 | 5.2µM* | -3 | -16%
CCCCC[C@H](O)/C=C/C=C\C/C=C\CCCCC(=O)O | / | / | 10 | 18%
CSCC[C@H](NC(=O)[C@@H]1Cc2ccccc2CN1)C(=O)Nc1ccc2c(c1)OCO2 | 25 | ? | -4 | 6%
COc1ccc(CC(=O)N/N=C/c2ccc(-c3cccc(C(=O)O)c3)o2)cc1OC | -7 | 39% | 4 | 14µM*
Cc1cc(C)nc(/N=C2/NC(=O)CS2)n1 | 0 | 13% | 2 | 32µM*
COc1cc(OC)cc(-c2sc3ccccc3c(=O)c2I)c1 | / | / | 2 | ?
C=CCn1c(N)c(C(=O)NC2CCCCC2)sc1=S | -2 | 11% | -15 | 16µM*
COC1=CC(C)C2CC3OC(=O)CC4C(C)=C(OC)C(=O)C([C@]2(C)C1=O)[C@]34C (stereo not given in full) | / | / | 2 | -4%
COc1cc(/C=N\Nc2nc3ccccc3[nH]2)cc(OC)c1OC | 6 | -2% | 3 | 9%

Assay outcomes from PubChem.
